PubChem BioAssay (NCI)
The panel holds about 83,000 compounds, 20% with a hit somewhere; the sample as a whole holds those more often.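 Cells were grown in 96-well plates and exposed to the test compound at a single concentration for 48 hours; results are reported as percent growth, with values below 10 considered active.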 Values without a mark were called inactive. Activity calls are given as the source filed them.

The compounds below were run on ACHN renal (assay: NCI-60 one-dose screen, 48 h (100 = growth as untreated, 0 = no growth, -100 = all killed)). Details: 10 µM unless noted.
Protocol: Growth inhibition of the ACHN human tumor cell line is measured as a screen for anti-cancer activity. Cells are grown in 96 well plates and exposed to the test compound for 48 hours. Compounds are tested at a single concentration, which is 10^-5 M for most compounds. The reported endpoint is percent growth (GI% or GIPRCNT), where numbers from 0 - 100% represent growth inhibition, and numbers from -100% - 0 represent cell death. For example, a value of 40 represents 60% growth inhibition. A value of 0 means no net growth occurred over the course of the experiment. A value of -40 indicates 40% of cells at the beginning of the experiment died by the end of the experiment. A value of -100 means all cells are dead at the end of the experiment.
NCI-60 Human Tumor Cell Lines Screen was performed using the standard one-dose NCI protocol, which is described in more detail at https://dtp.cancer.gov/discovery_development/nci-60/default.htm.
Compounds with GIPRCNT values below 10 were considered active. Activity score was based on GIPRCNT using the following formula: […]
Score is 0 for GIPRCNT values of 100 or above, 50 for GIPRCNT values of 0, and 100 for GIPRCNT values of -100.

| Compound | growth |
| --- | --- |
| OCC(CO)(CCl)CCl | 104% |
| CC(C)(C)n1cc(-c2ccnc(NCCCNS(=O)(=O)c3ccc(Cl)cc3)c2)c(-c2cccc(F)c2)n1 | 80.8% |
| C=C(C)[C@@H]1CC[C@]2(C(=O)N3CCCNCC3)CC[C@]3(C)[C@H](CC[C@@H]4[C@@]5(C)CCC(=O)C(C)(C)[C@@H]5CC[C@]43C)[C@@H]12 | 105% |
| Cc1ccc(-c2nc([P+](c3ccccc3)(c3ccccc3)c3ccccc3)c(N3CCOCC3)o2)cc1 | 8.24% (active) |
| CCc1nnc(NC(=O)c2ccoc2COc2ccccc2)s1 | 64.8% |
| c1cnc2[nH]cc(-c3csc(-c4cn(CCCN5CCCCC5)c5ccccc45)n3)c2c1 | 60.2% |
| CCOc1ccc(NC(=O)c2ccccc2-c2ccccc2C(=O)O)cc1 | 107% |
| CCN1CCN(c2nc(C)cc(N(CCCNc3ccnc4cc(Cl)ccc34)Cc3ccco3)n2)CC1 | 30.2% |
| Cc1csc(Nc2nc(-c3ccc(Cl)cc3)nc(C(Cl)(Cl)Cl)n2)n1 | 49.5% |
| C=C1C(=O)O[C@H]2[C@H]1CC/C(Cn1cc(-c3ccc(OC)cc3)nn1)=C\CC[C@@]1(C)O[C@@H]21 | 6.78% (active) |
| COc1ccc(/C=C/C(=O)NCC(C)O)cc1 (stereo not given) | 102% |
| C/C(=N\Nc1cc(C)c2ccccc2n1)c1ccccn1 | -47.1% (active) |
| Cc1ccc(N(CC(=O)Nc2ccc(S(=O)(=O)N3CCC(N4CCCC4)CC3)cc2)S(=O)(=O)c2ccc(Cl)cc2)cc1 | -38.4% (active) |
| Cc1ccc2oc(=O)cc(-c3sc(N4CCCCC4)nc3-c3ccccc3)c2c1 | 84.3% |
| C[C@@H](C(=O)O)c1ccc2c3cc(Cl)ccc3n(Cc3cc(=O)oc4ccc(Cl)cc34)c2c1 | 99.8% |
| N#CC1=C(N)Oc2c(c(N)nn2-c2ccccc2)C1c1ccc(Cl)cc1 (stereo not given) | 93.1% |
| Cn1cc(-c2csc(-c3cn(CCNC(=O)OC(C)(C)C)c4ccccc34)n2)c2cccnc21 | 74.3% |
| C[N+](C)(CCCCCC[N+](C)(C)C1c2ccccc2-c2ccccc21)C1c2ccccc2-c2ccccc21 | 106% |
| COc1ccc2c(c1)c(-c1nc(-c3c[nH]c4ncccc34)cs1)cn2CCCN1CCCCC1 | 22.3% |
| CCCCC(=O)OC1CCCCC1C (stereo not given) | 94.4% |

| Compound | growth |
| --- | --- |
| COc1cc(/C=N/NC(=S)NNC(=S)NC2CCCCC2)cc(OC)c1OC | 94.2% |
| CCCCCCCCNc1cccc2c1C(=O)c1ccccc1C2=O | 111% |
| O=C(NO)c1ccc(Cn2c(=O)n(-c3ccccc3)c(=O)c3ccccc32)cc1 | 55.7% |
| Cc1cc2nc3c4cc(O)ccc4n(CCN(C)C)c3nc2cc1C | -33.7% (active) |
| COC(=O)[C@]12CC[C@@H](C)[C@H](C)[C@@H]1C1=CC(=O)[C@@H]3[C@@]4(C)C[C@@H](O)[C@H](O)[C@@]5(C)COC(=C45)C[C@@]3(C)[C@]1(C)CC2 | 69.5% |
| O=c1c(CNc2ccc(S(=O)(=O)Nc3ncccn3)cc2)coc2ccccc12 | 89.9% |
| Cc1cccc(C)c1NC(=O)CSC(=S)N1CCN(CCOCCO)CC1 | 106% |
| COc1cc(/C=C/c2cc(/C=C/c3ccc(O)c(OC)c3)n(-c3ccc(Cl)cc3)c(=O)n2)ccc1O | 83.1% |
| O=c1[nH]c2c3ccncc3cc(-c3cccc(Cl)c3)c2c2cnccc12 | 17.2% |
| Cc1ccnc2c(OCc3ccccc3)cccc12 | 89.3% |
| COC(=O)[C@]12CC[C@@H](C)[C@H](C)[C@@H]1C1=CC[C@@H]3[C@@]4(C)C[C@@H](O)[C@H](O)[C@@](C)(CO)C4=CC[C@@]3(C)[C@]1(C)CC2 | -83.7% (active) |
| Cc1cc(Cl)c2c(N(C)C)cccc2n1 | 112% |
| COc1cccc(-c2nn(-c3ccccc3)cc2-c2ccnc(NCCCNS(=O)(=O)c3ccc(C(F)(F)F)cc3)c2)c1 | 22.4% |
| Oc1ccc(Nc2ccccc2)cc1 | 46.9% |
| CC(C)(C)c1[nH]nc2c1C(c1cc3ccccc3[nH]c1=O)Nc1cc(C(=O)OCc3ccccc3)ccc1N2 (stereo not given) | 28.6% |
| COc1cc2c3c(c4c5ccccc5[nH]c4c2c(OC)c1OC)C(=O)N(O)C3=O | 20.6% |
| COc1ccc(-c2cc(/C=C/C(=O)c3ccc(N)cc3)[nH]n2)cc1 | 26.9% |
| COc1cc(-c2c(C#N)c(-c3cccs3)nc3c2c(-c2ccccc2)nn3-c2ccccc2)ccc1O | 86.1% |
| CN1CCN(c2ccc3nc(-c4[nH]ncc4Nc4ncnc5c4OCCCN5)[nH]c3c2)CC1 | -98.4% (active) |
| C=C(C)[C@@H]1CC[C@]2(CN)CC[C@]3(C)[C@H](CC[C@@H]4[C@@]5(C)CCC(=O)NC(C)(C)[C@@H]5CC[C@]43C)[C@@H]12 | 69.1% |
